# Measurements as given in PubChem BioAssay.
# Activity calls are given as the source filed them.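 Rule for the calls, unless noted: active = GFP response above 150% of the DMSO level; inconclusive = fewer than 70 events counted for a yeast strain; inactive = the rest.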
# Tests used:
# [1] = hit retest on RPL19A-GFP reporter strain – cell-based, S. cerevisiae, flow cytometry, cherry picks, mother/daughter gates, confirmation (AID 2270;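 active = GFP response below 50% of the DMSO control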); settings: 3 h, at 10 µM, stronger effect = lower value, 100 = same GFP as DMSO wells
# [2] = yeast TOR pathway reporter LAP4-GFP change – cell-based, cherry picks, flow cytometry, mother/daughter gates, confirmation (AID 2271;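 active = GFP response above 150% of the DMSO control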;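 note: ratio of sample to DMSO plate mean so 100% equals DMSO level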); settings: S. cerevisiae LAP4-GFP strain, 3 h, at 10 µM, stronger effect = higher value, 100 means same as DMSO control
# [3] = TOR pathway reporter MEP2-GFP, retest of hits – S. cerevisiae, flow cytometry GFP, cherry picks, confirmation (AID 2272;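 active = GFP response above 150% of the DMSO control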;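 note: ratio of well signal to plate DMSO mean so 100% equals DMSO level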); settings: S. cerevisiae MEP2-GFP strain, 3 h, at 10 µM, stronger effect = higher value
# [4] = yeast AGP1-GFP fluorescence change, single-dose – cell-based, flow cytometry, S. cerevisiae, cherry picks, confirmation (AID 2273);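 note: median GFP channel fluorescence over the whole cell population gate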; settings: S. cerevisiae AGP1-GFP strain, 3 h, at 10 µM
# [5] = TOR pathway CIT2 reporter hit retest – S. cerevisiae, GFP fusion, cherry picks, mother/daughter gates, confirmation (AID 2274); settings: S. cerevisiae CIT2-GFP strain, flow cytometry, 3 h, at 10 µM, stronger effect = higher value
# [6] = reduced mouse 2C T cell binding to pMHC/ICAM-1 vesicles – MLPCN validation set, flow cytometry, LFA-1/ICAM-1 modulator project, pilot screen (AID 2523;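 active = response below a set limit, under 55% cells CD8-positive and vesicle-bound, and CD8 cells' 90th-percentile brightness under 279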;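 for vesicle binding response: mean PE anti-B7-1 fluorescence of CD8+ cells relative to row control; 100% = QL9-loaded vesicles with DMSO vehicle in the same plate row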); settings: 2C mouse CD8+ T cells, at 7 µM, stronger effect = lower value; double positive events: measured here: CD8+/vesicle+ event percentage
# [7] = target: Integrin beta-1 (Homo sapiens) + Integrin alpha-4 (Homo sapiens) (UniProt P13612+P05556); test: alpha4beta1 integrin LIBS antibody binding reduction – U937 cells, HUTS-21 mAb, flow cytometry, validation set, VLA-4 allosteric modulator project, pilot screen (AID 2674;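 active = inhibition above 50%, about 3 SD of the validation set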;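 note: antibody binding induced by the VLA-4 ligand LDV present at three times its Kd; 0% = LDV ligand with antibody and no compound and 100% = antibody without LDV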); settings: HUTS-21 LIBS mAb binding, at 6.7 µM, stronger effect = higher value, binding induced by LDV ligand
# [8] = calorie-restriction mimetic ROS inhibitors, yeast – validation compound set, pilot screen (AID 2706;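 active = superoxide response below 65% of plate, a cut near 3 SD across the whole screen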;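 note: yeast exposed to compound for one week at 30 degrees C before staining; 100% = mean of all compound wells on the same plate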); settings: S. cerevisiae aging, superoxide DHE fluorescence; at 10 µM, stronger effect = lower value
# [9] = target: Beta-adrenergic receptor kinase 1 (Homo sapiens) (UniProt P25098); test: GRK2 binders displacing RNA aptamer, biochemical, validation, human GRK2, bead flow cytometry (AID 488806;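 active = aptamer binding inhibition above 30%, about 3 SD of noise from non-fluorescent compounds; inactive = inhibition at or below 30%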); settings: bead-bound GRK2, FAM-aptamer displacement, at 10 µM, stronger effect = higher value
# [10] = target: Beta-2 adrenergic receptor (Homo sapiens) (UniProt P07550); test: agonist-induced loss of surface beta2AR – cell-based, FAP fluorogen, flow cytometry, validation set, pilot screen (AID 504459;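 active = percent response above 42, roughly 3 SD of non-fluorescent test compounds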;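 note: agonist-driven loss of surface beta2AR via internalization measured by FAP dye flow cytometry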); settings: Am2.2-beta2AR cells, at 10 µM, stronger effect = higher value
# [11] = target: AP-2 complex subunit beta (Homo sapiens) (UniProt P63010); test: beta-arrestin/AP2 interaction blockers – biochemical, validation set, GST-AP2 beads, flow cytometry, pilot screen (AID 504541;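 active = inhibition above 54%, about 3 SD of non-fluorescent compounds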;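 note: AP2 carries R879A mutation and is captured from E. coli lysate; bead-bound FITC arrestin peptide fluorescence measuring arrestin peptide binding to AP2; 0% = DMSO wells and 100% = excess unlabeled arrestin peptide control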); settings: FITC arrestin peptide, at 10 µM, stronger effect = higher value, AP2 beta2 appendage fragment, R879A mutant
# [12] = cytosolic pH regulators acting via V-ATPase – S. cerevisiae, pHLuorin, HTS validation (AID 504600; in the data active = response above about 15%;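 note: plate controls were DMSO for no effect and reference compound for full effect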); settings: V-ATPase proton transport, at 10 µM, stronger effect = higher value
# [13] = system: anti-desmoglein-3 scFv antibody binding to human DSG3; test: blockers of pathogenic pemphigus antibody–desmoglein-3 binding – biochemical, validation compound set, bead-based, flow cytometry, pilot screen (AID 588368;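 active = binding below the plate cutoff, the plate median minus 3 SD, with a reading above zero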;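 note: signal is the median channel fluorescence of bead-bound GFP antibody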); settings: Protein G beads, DSG3-Fc, scFv-GFP binding, at 10 µM, stronger effect = lower value
# [14] = Nile Red efflux blockade in pump-expressing yeast – validation compound set, multiplex, phenotypic, pilot screen (AID 588506;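 active = efflux inhibition above 0.42, the validation set average plus 4 SD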;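 note: Nile Red retained in cells so higher fluorescence means more efflux inhibition; 0 = negative control wells and 1 = enniatin B 25 µM full block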); settings: S. cerevisiae pump-expressing triplex, Nile Red efflux flow cytometry; at 10 µM; stronger effect = higher value; the pumps come from Candida albicans
# [15] = target: ATP-binding cassette sub-family B member 6 (Homo sapiens) (UniProt Q9NP58); test: blockers of ABCB6-driven porphyrin uptake – K562-ABCB6 cells, flow cytometry, validation set, pilot screen (AID 588550;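 active = inhibition above the screen-wide mean plus 3 SD, about 51%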;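 note: 0% = DMSO wells and 100% = benzethonium chloride 70 µM positive control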); settings: K562-ABCB6 porphyrin accumulation, 1 h, at 10 µM, stronger effect = higher value
# [16] = AML differentiation inducers, ER-HoxA9 marrow cells – cell-based, GFP/MAC1 double positive, flow cytometry, validation set, primary screen (AID 588685;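 active = differentiation response of at least 50%, scaled between solvent and reference control, from cells with both markers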;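 note: compound exposure lasts four days before antibody staining and flow analysis; 0% = DMSO wells and 100% = 5 µM fulvestrant positive control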); settings: stronger effect = higher value, normalized: vehicle 0, fulvestrant 100
# [17] = measured here: daughter cell gate
# [18] = measured here: mother cell gate
# Sequence of AP-2 complex subunit beta (Homo sapiens) (P63010 whole entry, looked up, the tested form may be a part, one chain of several): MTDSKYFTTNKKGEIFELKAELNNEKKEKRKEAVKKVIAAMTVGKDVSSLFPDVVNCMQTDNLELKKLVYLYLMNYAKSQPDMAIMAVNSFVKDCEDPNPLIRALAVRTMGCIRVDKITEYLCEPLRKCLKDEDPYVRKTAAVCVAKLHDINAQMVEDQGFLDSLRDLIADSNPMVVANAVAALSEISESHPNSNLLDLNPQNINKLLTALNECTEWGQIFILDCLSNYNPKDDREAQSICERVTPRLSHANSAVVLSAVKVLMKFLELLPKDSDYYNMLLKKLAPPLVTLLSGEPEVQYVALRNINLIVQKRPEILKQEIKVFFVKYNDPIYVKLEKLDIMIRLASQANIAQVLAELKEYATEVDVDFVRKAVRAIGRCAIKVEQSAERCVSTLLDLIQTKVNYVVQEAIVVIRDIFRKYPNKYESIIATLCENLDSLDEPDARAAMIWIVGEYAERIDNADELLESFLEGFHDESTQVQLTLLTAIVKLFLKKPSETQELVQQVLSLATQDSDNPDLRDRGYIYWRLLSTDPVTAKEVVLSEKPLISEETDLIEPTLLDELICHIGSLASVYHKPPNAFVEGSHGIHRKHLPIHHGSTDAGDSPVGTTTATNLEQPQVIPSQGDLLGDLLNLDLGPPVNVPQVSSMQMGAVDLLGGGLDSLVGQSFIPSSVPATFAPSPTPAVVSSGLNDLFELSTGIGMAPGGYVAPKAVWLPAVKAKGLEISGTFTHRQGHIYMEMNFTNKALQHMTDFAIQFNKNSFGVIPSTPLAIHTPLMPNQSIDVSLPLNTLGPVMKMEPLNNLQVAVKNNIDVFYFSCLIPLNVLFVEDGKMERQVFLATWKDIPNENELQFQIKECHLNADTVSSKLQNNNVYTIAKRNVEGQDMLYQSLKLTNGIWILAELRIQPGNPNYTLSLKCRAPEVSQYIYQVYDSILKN
# Sequence of Integrin beta-1 (Homo sapiens) + Integrin alpha-4 (Homo sapiens) (P05556 whole entry, looked up): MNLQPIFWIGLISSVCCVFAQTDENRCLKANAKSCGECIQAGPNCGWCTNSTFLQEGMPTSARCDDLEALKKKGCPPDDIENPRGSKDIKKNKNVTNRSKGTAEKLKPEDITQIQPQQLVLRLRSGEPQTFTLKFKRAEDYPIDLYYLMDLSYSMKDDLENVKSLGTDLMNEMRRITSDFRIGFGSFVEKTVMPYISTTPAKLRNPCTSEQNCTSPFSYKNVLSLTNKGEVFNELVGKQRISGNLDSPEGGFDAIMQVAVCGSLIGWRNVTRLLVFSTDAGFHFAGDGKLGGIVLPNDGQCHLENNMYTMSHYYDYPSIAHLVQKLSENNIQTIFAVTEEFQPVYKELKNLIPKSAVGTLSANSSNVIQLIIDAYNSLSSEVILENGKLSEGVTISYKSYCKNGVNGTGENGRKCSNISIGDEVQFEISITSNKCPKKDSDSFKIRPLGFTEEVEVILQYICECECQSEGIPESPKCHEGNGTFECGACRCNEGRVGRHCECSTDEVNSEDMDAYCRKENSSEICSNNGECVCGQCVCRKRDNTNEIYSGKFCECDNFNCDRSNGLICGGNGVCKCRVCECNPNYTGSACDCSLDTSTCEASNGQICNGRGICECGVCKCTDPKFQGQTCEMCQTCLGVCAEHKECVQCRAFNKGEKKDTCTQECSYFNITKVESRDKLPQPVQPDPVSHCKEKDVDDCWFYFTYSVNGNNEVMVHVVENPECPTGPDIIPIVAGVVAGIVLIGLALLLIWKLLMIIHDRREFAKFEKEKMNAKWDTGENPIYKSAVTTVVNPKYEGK
# Sequence of Integrin beta-1 (Homo sapiens) + Integrin alpha-4 (Homo sapiens) (P13612 whole entry, looked up): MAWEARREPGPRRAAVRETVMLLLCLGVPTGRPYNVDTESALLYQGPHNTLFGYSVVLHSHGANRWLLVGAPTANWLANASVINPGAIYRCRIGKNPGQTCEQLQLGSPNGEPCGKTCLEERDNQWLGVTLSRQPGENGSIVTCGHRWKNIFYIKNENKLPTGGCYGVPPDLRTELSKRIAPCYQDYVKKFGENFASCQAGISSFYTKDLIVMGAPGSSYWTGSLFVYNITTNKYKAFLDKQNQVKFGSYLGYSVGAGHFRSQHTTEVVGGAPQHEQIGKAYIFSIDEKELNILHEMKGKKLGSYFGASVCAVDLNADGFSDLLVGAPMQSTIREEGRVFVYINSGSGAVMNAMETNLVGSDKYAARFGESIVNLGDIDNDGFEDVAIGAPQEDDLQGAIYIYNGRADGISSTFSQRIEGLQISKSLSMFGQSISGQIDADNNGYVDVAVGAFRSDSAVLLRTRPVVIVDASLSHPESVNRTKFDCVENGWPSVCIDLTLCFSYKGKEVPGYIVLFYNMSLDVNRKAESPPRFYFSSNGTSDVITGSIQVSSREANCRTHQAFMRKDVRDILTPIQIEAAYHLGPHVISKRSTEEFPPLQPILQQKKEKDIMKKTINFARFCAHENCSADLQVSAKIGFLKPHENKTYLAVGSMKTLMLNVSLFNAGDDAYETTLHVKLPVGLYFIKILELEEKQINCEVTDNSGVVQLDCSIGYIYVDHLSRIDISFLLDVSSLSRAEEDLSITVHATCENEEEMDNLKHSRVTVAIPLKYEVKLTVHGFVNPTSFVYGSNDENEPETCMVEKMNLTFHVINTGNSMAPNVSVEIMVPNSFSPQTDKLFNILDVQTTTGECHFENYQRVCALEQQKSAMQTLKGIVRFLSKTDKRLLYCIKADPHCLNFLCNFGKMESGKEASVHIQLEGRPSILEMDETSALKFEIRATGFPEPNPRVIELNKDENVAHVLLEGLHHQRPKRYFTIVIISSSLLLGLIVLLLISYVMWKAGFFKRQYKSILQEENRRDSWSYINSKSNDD
# Sequence of ATP-binding cassette sub-family B member 6 (Homo sapiens) (Q9NP58 whole entry, looked up): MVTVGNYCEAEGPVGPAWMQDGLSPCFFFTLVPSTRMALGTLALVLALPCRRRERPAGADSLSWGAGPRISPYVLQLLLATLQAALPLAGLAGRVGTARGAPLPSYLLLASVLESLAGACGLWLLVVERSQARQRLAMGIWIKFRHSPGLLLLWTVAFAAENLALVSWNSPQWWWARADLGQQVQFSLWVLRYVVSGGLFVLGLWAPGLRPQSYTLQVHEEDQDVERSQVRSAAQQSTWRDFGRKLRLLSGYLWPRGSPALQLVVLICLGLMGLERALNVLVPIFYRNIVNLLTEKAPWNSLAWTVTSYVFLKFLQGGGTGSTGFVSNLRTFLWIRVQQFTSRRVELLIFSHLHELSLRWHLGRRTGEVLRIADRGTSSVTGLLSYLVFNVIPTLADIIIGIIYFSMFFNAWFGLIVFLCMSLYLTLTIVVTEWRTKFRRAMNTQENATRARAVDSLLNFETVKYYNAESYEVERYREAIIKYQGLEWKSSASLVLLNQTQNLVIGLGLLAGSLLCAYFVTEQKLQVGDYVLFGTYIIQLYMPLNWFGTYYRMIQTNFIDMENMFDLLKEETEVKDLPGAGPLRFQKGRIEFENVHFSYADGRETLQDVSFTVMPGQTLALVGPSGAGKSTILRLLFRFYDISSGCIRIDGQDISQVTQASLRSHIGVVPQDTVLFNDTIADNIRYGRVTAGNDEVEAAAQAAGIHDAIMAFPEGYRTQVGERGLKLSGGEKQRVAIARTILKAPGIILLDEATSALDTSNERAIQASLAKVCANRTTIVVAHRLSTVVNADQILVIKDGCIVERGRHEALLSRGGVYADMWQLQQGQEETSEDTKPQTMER
# Sequence of Beta-2 adrenergic receptor (Homo sapiens) (P07550 whole entry, looked up): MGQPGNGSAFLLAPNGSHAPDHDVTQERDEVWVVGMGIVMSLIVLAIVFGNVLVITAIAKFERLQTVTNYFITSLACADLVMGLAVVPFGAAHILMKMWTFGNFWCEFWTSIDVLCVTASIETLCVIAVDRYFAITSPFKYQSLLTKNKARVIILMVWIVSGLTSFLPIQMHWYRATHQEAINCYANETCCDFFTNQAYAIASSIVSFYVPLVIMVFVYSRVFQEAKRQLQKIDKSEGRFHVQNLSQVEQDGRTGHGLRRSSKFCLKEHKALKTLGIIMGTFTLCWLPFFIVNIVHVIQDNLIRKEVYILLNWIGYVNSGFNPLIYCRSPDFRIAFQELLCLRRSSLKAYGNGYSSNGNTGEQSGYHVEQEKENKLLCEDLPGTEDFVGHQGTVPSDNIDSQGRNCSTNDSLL
# Sequence of Beta-adrenergic receptor kinase 1 (Homo sapiens) (P25098 whole entry, looked up): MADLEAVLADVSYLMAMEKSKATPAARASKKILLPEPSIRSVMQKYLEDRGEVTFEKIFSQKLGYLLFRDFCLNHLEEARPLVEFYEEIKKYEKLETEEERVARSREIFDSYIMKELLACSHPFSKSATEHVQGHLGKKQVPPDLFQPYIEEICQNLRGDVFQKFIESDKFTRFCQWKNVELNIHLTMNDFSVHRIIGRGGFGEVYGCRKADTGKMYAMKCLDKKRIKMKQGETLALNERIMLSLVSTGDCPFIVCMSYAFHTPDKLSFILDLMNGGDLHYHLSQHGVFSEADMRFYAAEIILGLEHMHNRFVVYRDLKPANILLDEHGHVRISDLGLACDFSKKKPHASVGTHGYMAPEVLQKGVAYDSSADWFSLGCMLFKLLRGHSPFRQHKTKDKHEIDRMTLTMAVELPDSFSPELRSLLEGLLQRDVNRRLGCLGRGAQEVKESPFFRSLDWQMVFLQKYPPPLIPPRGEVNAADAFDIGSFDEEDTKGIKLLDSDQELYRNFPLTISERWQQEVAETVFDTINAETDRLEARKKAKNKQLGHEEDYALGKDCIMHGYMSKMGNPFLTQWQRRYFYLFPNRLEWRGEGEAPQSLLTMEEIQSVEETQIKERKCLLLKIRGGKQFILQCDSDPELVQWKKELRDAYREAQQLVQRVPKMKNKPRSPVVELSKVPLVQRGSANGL
smiles,measurement,setting,value
O=C(O)CSC1CC(=O)N(c2ccc(Cl)cc2)C1=O (stereo not given),GFP response vs DMSO,[1],93.1% (inactive)
same,GFP response relative to DMSO,[2],102% (inactive)
same,GFP response vs DMSO,[3],108% (inactive)
same,"GFP response, % of DMSO",[4],97.3% (inactive)
same,"GFP response, % of DMSO",[5],104% (inactive)
same,"GFP response, % of DMSO",[5]; [17],90.5%
Cc1cc(C(=O)NC(CC(C)C)C(=O)O)cc(C)c1[N+](=O)[O-] (stereo not given),double positive events,[6],61.7%
same,vesicle binding response,[6],204% (inactive)
same,inhibition,[7],-2.43% (inactive)
same,superoxide response (% of plate),[8],96.9% (inactive)
same,aptamer binding inhibition,[9],4% (inactive)
same,response,[10],1% (inactive)
same,inhibition,[11],1.45% (inactive)
same,response,[12],-4.26% (inactive)
same,binding (% of control),[13],99% (inactive)
same,efflux inhibition (fraction of control),[14],-0.12 (inactive)
same,inhibition,[15],17% (inactive)
same,differentiation response,[16],-10.4% (inactive)
CC(C)(C)C(=O)NC(=S)NNC(=O)c1sc2ccccc2c1Cl,GFP response vs DMSO,[1],116% (inactive)
same,GFP response relative to DMSO,[2],242% (active)
same,GFP response vs DMSO,[3],122% (inactive)
same,"GFP response, % of DMSO",[4],137% (inactive)
same,"GFP response, % of DMSO",[5],106% (inactive)
same,"GFP response, % of DMSO",[5]; [17],90.5%
same,"GFP response, % of DMSO",[5]; [18],91.5%
Cc1ccc2c(c1)C1CN(C)CCC1N2C(=O)c1ccc(Cl)c(S(=O)(=O)N2CCOCC2)c1 (stereo not given),GFP response vs DMSO,[1],102% (inactive)
same,GFP response relative to DMSO,[2],107% (inactive)
same,GFP response vs DMSO,[3],102% (inactive)
same,"GFP response, % of DMSO",[4],102% (inactive)
same,"GFP response, % of DMSO",[5],112% (inactive)
CCCCNC(=O)c1cc2c(=O)n3cccc(C)c3nc2n(Cc2ccncc2)c1=N,GFP response vs DMSO,[1],97.2% (inactive)
same,GFP response relative to DMSO,[2],96.5% (inactive)
same,GFP response vs DMSO,[3],102% (inactive)
same,"GFP response, % of DMSO",[4],102% (inactive)
same,"GFP response, % of DMSO",[5],104% (inactive)
same,"GFP response, % of DMSO",[5]; [17],96.4%
same,"GFP response, % of DMSO",[5]; [18],95.6%
CN(C)CCCN(C(=O)c1cccs1)c1nc(-c2ccccc2)cs1,GFP response vs DMSO,[1],98% (inactive)
same,GFP response relative to DMSO,[2],90.7% (inactive)
same,GFP response vs DMSO,[3],102% (inactive)
same,"GFP response, % of DMSO",[4],100% (inactive)
same,"GFP response, % of DMSO",[5],101% (inactive)
CCN(CC)CCCN(C(=O)c1cccs1)c1nc(-c2ccc(OC)cc2)cs1,GFP response vs DMSO,[1],104% (inactive)
same,GFP response relative to DMSO,[2],98.7% (inactive)
same,GFP response vs DMSO,[3],109% (inactive)
same,"GFP response, % of DMSO",[4],98% (inactive)
same,"GFP response, % of DMSO",[5],107% (inactive)
same,"GFP response, % of DMSO",[5]; [17],101%
same,"GFP response, % of DMSO",[5]; [18],101%
O=c1c2ccccc2nc2n1-c1ccccc1CCC2,double positive events,[6],64.2%
same,vesicle binding response,[6],201% (inactive)
same,inhibition,[7],13% (inactive)
same,superoxide response (% of plate),[8],96.9% (inactive)
same,aptamer binding inhibition,[9],1% (inactive)
same,response,[10],-9.83% (inactive)
same,inhibition,[11],-5.56% (inactive)
same,response,[12],0.74% (inactive)
same,binding (% of control),[13],99.2% (inactive)
same,efflux inhibition (fraction of control),[14],-0.23 (inactive)
same,inhibition,[15],0% (inactive)
same,differentiation response,[16],1.22% (inactive)
OC(CCCN1CCCCC1)(c1ccccc1)c1ccccc1,double positive events,[6],62.8%
same,vesicle binding response,[6],250% (inactive)
same,inhibition,[7],19.1% (inactive)
same,superoxide response (% of plate),[8],104% (inactive)
same,aptamer binding inhibition,[9],-3% (inactive)
same,response,[10],-0.72% (inactive)
same,inhibition,[11],-8.31% (inactive)
same,response,[12],2.56% (inactive)
same,binding (% of control),[13],108% (inactive)
same,efflux inhibition (fraction of control),[14],0.34 (inactive)
same,inhibition,[15],4% (inactive)
same,differentiation response,[16],-2.46% (inactive)
COc1ccccc1/C=C/C(=O)c1ccc(Cl)cc1,GFP response vs DMSO,[1],102% (inactive)
same,GFP response relative to DMSO,[2],92.6% (inactive)
same,GFP response vs DMSO,[3],97.8% (inactive)
same,"GFP response, % of DMSO",[4],98.9% (inactive)
same,"GFP response, % of DMSO",[5],103% (inactive)
CCOC(=O)c1cc2cc3ccccc3cc2[nH]1,double positive events,[6],70.4%
same,vesicle binding response,[6],334% (inactive)
same,inhibition,[7],-1.79% (inactive)
same,superoxide response (% of plate),[8],81.1% (inactive)
same,aptamer binding inhibition,[9],1% (inactive)
same,response,[10],15.9% (inactive)
same,inhibition,[11],-6.18% (inactive)
same,response,[12],-1.49% (inactive)
same,binding (% of control),[13],99.1% (inactive)
same,efflux inhibition (fraction of control),[14],-0.1 (inactive)
same,inhibition,[15],6% (inactive)
same,differentiation response,[16],7.2% (inactive)
CCC(=O)OCCNc1cc(Sc2nc3ccccc3s2)c2nonc2c1[N+](=O)[O-],GFP response vs DMSO,[1],90.5% (inactive)
same,GFP response relative to DMSO,[2],254% (active)
same,GFP response vs DMSO,[3],97.8% (inactive)
same,"GFP response, % of DMSO",[4],124% (inactive)
same,"GFP response, % of DMSO",[5],80.8% (inactive)
COc1cc2c(cc1OC)C1(CCCCC1)CN(C)C2,double positive events,[6],57.3%
same,vesicle binding response,[6],258% (inactive)
same,inhibition,[7],16% (inactive)
same,superoxide response (% of plate),[8],103% (inactive)
same,aptamer binding inhibition,[9],5% (inactive)
same,response,[10],5.44% (inactive)
same,inhibition,[11],4.18% (inactive)
same,response,[12],1.68% (inactive)
same,binding (% of control),[13],89% (inactive)
same,efflux inhibition (fraction of control),[14],0.12 (inactive)
same,inhibition,[15],-22% (inactive)
same,differentiation response,[16],4% (inactive)
COc1cc(OC)c(C(=O)CCCN2CCCC2)c(OC)c1,double positive events,[6],65.4%
same,vesicle binding response,[6],214% (inactive)
same,inhibition,[7],-3.24% (inactive)
same,superoxide response (% of plate),[8],97.6% (inactive)
same,aptamer binding inhibition,[9],4% (inactive)
same,response,[10],-11.1% (inactive)
same,inhibition,[11],1.36% (inactive)
same,response,[12],1.8% (inactive)
same,binding (% of control),[13],109% (inactive)
same,efflux inhibition (fraction of control),[14],0.19 (inactive)
same,inhibition,[15],10% (inactive)
same,differentiation response,[16],-8.19% (inactive)
O=C(NOC(=O)c1ccccc1)c1ccccc1,GFP response vs DMSO,[1],108% (inactive)
same,GFP response relative to DMSO,[2],118% (inactive)
same,GFP response vs DMSO,[3],130% (inactive)
same,"GFP response, % of DMSO",[4],88.2% (inactive)
same,"GFP response, % of DMSO",[5],113% (inactive)
same,"GFP response, % of DMSO",[5]; [17],103%
same,"GFP response, % of DMSO",[5]; [18],96.6%
COc1ccc(/C=N\NC(=O)CCc2c(C)n[nH]c2C)c(OC)c1OC,double positive events,[6],60.3%
same,vesicle binding response,[6],151% (inactive)
same,inhibition,[7],-3.16% (inactive)
same,superoxide response (% of plate),[8],111% (inactive)
same,aptamer binding inhibition,[9],2% (inactive)
same,response,[10],3.8% (inactive)
same,inhibition,[11],7.15% (inactive)
same,response,[12],-0.97% (inactive)
same,binding (% of control),[13],102% (inactive)
same,efflux inhibition (fraction of control),[14],-0.21 (inactive)
same,inhibition,[15],4% (inactive)
same,differentiation response,[16],4% (inactive)
C=C(C)COc1ccc(-c2nc(N)ncc2-c2ccc(OC)cc2)c(O)c1,double positive events,[6],55.6%
same,vesicle binding response,[6],43.9% (inactive)
same,inhibition,[7],20.3% (inactive)
same,superoxide response (% of plate),[8],111% (inactive)
same,aptamer binding inhibition,[9],1% (inactive)
same,response,[10],-10.8% (inactive)
same,inhibition,[11],-4.84% (inactive)
same,response,[12],1.42% (inactive)
same,binding (% of control),[13],92% (inactive)
same,efflux inhibition (fraction of control),[14],-0.45 (inactive)
same,inhibition,[15],4% (inactive)
same,differentiation response,[16],-9.53% (inactive)
